Test results as given in PubChem BioAssay AID485364 (National Center for Advancing Translational Sciences (NCATS), 2010).
Among all 360,000 compounds or so, about 11,000 (3.1%) were called active. Inconclusive results (about 4%) are left out. Calls come from the whole dose curve; as a rule, active = well fitted inhibition curve with a large enough effect; inconclusive = small, poorly fitted or top-dose-only effect; inactive = no such curve, though single readings can be large or run the other way. The list comes from a sample in which actives are over-represented; it also holds similar structures and randomly drawn compounds.

Biological target: Schistosoma mansoni thioredoxin glutathione reductase (TGR) (UniProt Q962Y6)
Assay: qHTS Assay for the Inhibitors of Schistosoma Mansoni Peroxiredoxins; note: nearly all actives have a fitted effect of over 60% in size
Settings: purified TGR, DTNB reduction, TNB absorbance 405 nm; series mostly up to 114 µM; activity change, negative = inhibition: at the top concentration
In short: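 First, TGR (20 nM dispensed) and NADPH were mixed with compound. Second, a 15 min room-temperature incubation followed. Third, further NADPH and then DTNB were added to start the reaction. Finally, TNB absorbance was monitored kinetically.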
% is set by controls: 0 for no effect and ±100 for the full control effect; potency is the fitted concentration of half-maximal effect.

Compound | activity change, negative = inhibition | Potency
Cc1ccc(S(=O)(=O)N2CCC(C(=O)N[C@@H](C)C(=O)NCc3ccco3)CC2)cc1 | -19.9% (inactive) | –
COc1ccc(CNC(=O)CC2Oc3ccc(C)cc3NC2=O)cc1 (stereo not given) | 11% (inactive) | –
COC(=O)c1cc(NC(=O)CCS(=O)(=O)c2cc(Br)cc3c2N(C(=O)C2CC2)CC3)cc(C(=O)OC)c1 | -9.74% (inactive) | –
Cc1cccc(OCC(=O)N(Cc2ccc(C(C)C)cc2)Cc2ccco2)c1C | 15% (inactive) | –
Cc1nc2c(c(C)nn2-c2ccccc2)c(C)c1CCC(=O)NCCc1ccc(Cl)cc1 | 2.65% (inactive) | –
Cc1cccc(N2CCN(c3ccc(C(=O)O)cc3NC(=O)c3ccccc3F)CC2C)c1 (stereo not given) | -9.71% (inactive) | –
CC1CCCN(Cc2nc3c(c(=O)n(C)c(=O)n3C)n2CC(=O)c2ccccc2)C1 (stereo not given) | -0.23% (inactive) | –
COc1ccc(NS(=O)(=O)c2cc3c4c(c2)CC(=O)N4CCC3)cc1Cl | -0.0014% (inactive) | –
Cc1ccc(CN2CCC(CNC(=O)c3cnn(-c4ccccc4Cl)c3C3CCN(C(=O)OC(C)(C)C)CC3)CC2)cc1 | -7.74% (inactive) | –
Oc1ccc(N=Cc2c(O)ccc3ccccc23)cc1 | – | 28.2 µM (active)
CCOC(=O)C1CCN(c2ncnc3c2c(-c2ccccc2)cn3-c2cccc(C)c2)CC1 | 14.4% (inactive) | –
O=C(O)c1ccc(Nc2nc(-c3ccccc3)c3cc(Br)ccc3n2)cc1 | 1.15% (inactive) | –
Cc1oc2ccc(O)c(CN3CCCCC3)c2c1C(=O)Nc1cccc(C(F)(F)F)c1 | 9.2% (inactive) | –
CCCCNC(=O)c1cc(-c2ccc(Cl)c(Cl)c2)on1 | -1.93% (inactive) | –
Cc1ccccc1CNC(=O)C(=O)NCC(c1cccs1)S(=O)(=O)c1cccs1 (stereo not given) | – | 25.1 µM (active)
O=S(=O)(c1ccc(Br)cc1)c1nc(-c2ccccc2)oc1N1CCOCC1 | -40.2% (inactive) | –
Cc1cccc(CCNC(=O)c2ccc3c(c2)nc2n3CCC(C)C2)c1 (stereo not given) | 7.13% (inactive) | –
CC(=O)Nc1ccc(S(=O)(=O)N2CCN(c3ccccc3)CC2)cc1 | 14.6% (inactive) | –
Oc1c(C(c2ccccn2)N2CCOCC2)ccc2cccnc12 (stereo not given) | – | 0.794 µM (active)
Cc1cccc(NC(=O)c2ccc3nc(C(C)C)oc3c2)c1C | 1.6% (inactive) | –
Cc1ccc(S(=O)(=O)c2nc(-c3ccco3)oc2SCC(=O)Nc2ccc(F)cc2)cc1 | -30.5% (inactive) | –
CCOC(=O)C1CCN(c2nc3c(S(=O)(=O)c4ccc(CC)cc4)nnn3c3ccc(Cl)cc23)CC1 | 2.89% (inactive) | –
O=C(NCc1cccs1)c1ccc(CS(=O)Cc2ccccc2Cl)o1 (stereo not given) | 2.3% (inactive) | –
C[C@@H]1C[C@@H]2O[C@H]2/C=C\C=C\C(=O)Cc2c(Cl)c(O)cc(O)c2C(=O)O1 | – | 4.47 µM (active)
COC(=O)c1c(NC(=O)CCCOc2ccccc2)sc2c1CCC(C)C2 (stereo not given) | -12.3% (inactive) | –

Compound | activity change, negative = inhibition | Potency
O=C(NC1CCCCC1)c1ccc(-c2ccc(Cl)cc2)o1 | – | 35.5 µM (active)
COc1ccc(C(=O)NCC(=O)N/N=C/c2ccc([N+](=O)[O-])o2)cc1OC | – | 17.8 µM (active)
Cc1cccc(S(=O)(=O)c2cn(Cc3ccccc3)c3cc(N4CCOCC4)c(F)cc3c2=O)c1 | 1.91% (inactive) | –
O=C(NCCCO)c1nn(-c2ccc(Cl)cc2)nc1CO | 5.54% (inactive) | –
Cc1ccc(/C=C(\C#N)C(=O)Nc2cc(C)ccc2C)cc1 | 9.44% (inactive) | –
CCOc1ccc(-n2c(SCC(N)=O)nnc2-c2ccco2)cc1 | -34% (inactive) | –
CCN(C(=O)CSc1ncn[nH]1)c1cccc2ccccc12 | -5.37% (inactive) | –
COc1ccc(Cn2c(C(=O)O)c(CNCc3cccc(OC)c3)c3ccc(C)cc32)cc1 | 3.42% (inactive) | –
Cc1nc2ccccn2c(=O)c1NC(=O)c1c(F)cccc1F | 2.55% (inactive) | –
COc1ccc(-c2onc(C)c2C)cc1S(=O)(=O)NCC1CCN(Cc2cccc(F)c2)CC1 | 5.14% (inactive) | –
CC(=O)c1ccc(NC(=O)CSc2nnc(NC(=O)Nc3ccccc3)s2)cc1 | 1.64% (inactive) | –
Cc1cccn2c(=O)c(C=O)c(Nc3ccc(S(N)(=O)=O)cc3)nc12 | 1.12% (inactive) | –
CCOC(=O)c1ccc(NC(=O)CC2C(=O)N(c3ccccc3)C(=O)N2Cc2cccs2)cc1 (stereo not given) | 4.52% (inactive) | –
COc1ccccc1N1CCN(S(=O)(=O)CCNC(=O)COc2ccc(F)cc2)CC1 | -2.42% (inactive) | –
CCC1=Nc2cc(C(=O)NCCCN3CCOCC3)ccc2Sc2ccc(Br)cc21 | 4.06% (inactive) | –
COc1ccc(CCNC(=O)C(=O)NCC(c2ccco2)S(=O)(=O)c2cccs2)cc1OC (stereo not given) | – | 3.55 µM (active)
CCN1C(=O)[C@H]2[C@@H](c3ccc(SC4CCCCC4)c(OC)c3)N[C@@](Cc3ccccc3)(C(=O)OC)[C@H]2C1=O | -11.9% (inactive) | –
Cc1c(-c2ccccc2)n[nH]c1C(=O)N=Nc1c(O)[nH]c2ccccc12 | 5.01% (inactive) | –
COc1cc(CNCCSc2nnnn2C)ccc1OCc1ccc(Cl)cc1Cl | 0.744% (inactive) | –
COc1ccc(C(=O)c2oc3ccccc3c2NC(=O)COc2cccc(C)c2)cc1 | 0.199% (inactive) | –
O=C(Cn1cnc2c(oc3ccccc32)c1=O)Nc1ccc(OC(F)(F)F)cc1 | 6.89% (inactive) | –
COc1ccccc1N1CCN(c2ncnc3onc(-c4cccc(Cl)c4)c23)CC1 | -6.23% (inactive) | –
COc1cc(C(=O)NCCc2csc3nc(-c4ccccc4C)nn23)cc(OC)c1OC | -4.46% (inactive) | –
CC(C(=O)NC1CCCC1)N1CCN(S(=O)(=O)c2ccccc2Cl)CC1 (stereo not given) | – | 35.5 µM (active)
Cc1ccc2nc(NC(=O)c3nc(SCc4ccccc4F)ncc3Cl)sc2c1 | -1.27% (inactive) | –
